Experimental data as given in PubChem BioAssay AID1159580 (chemical genetic matrix, 2015).
Among all 5,500 compounds or so, about 2,000 (36%) were called active. Inconclusive results (about 18%) are left out. No stated cut-off is given here; in the data, active means normalized growth mostly below about 0.91 (no sharp cut-off); inconclusive means no clear call, values can overlap the other calls; inactive means mostly above about 0.92. The list shows a part of the results.

Test: chemical genetic growth profiling, strain panel (AID 1159580);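 further: tested at 20 µM; growth read once vehicle control cultures reached saturation at 30 °C; 1 = growth at the plate median or of vehicle wells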
Details: growth OD
[1] = S. cerevisiae deletion strains, locus YDR150W, strain NUM1, stronger effect = lower value
[2] = S. cerevisiae deletion strains, locus YMR263W, strain SAP30, stronger effect = lower value
[3] = S. cerevisiae deletion strains, locus YPL055C, strain LGE1, stronger effect = lower value
[4] = S. cerevisiae deletion strains, locus YPL241C, strain CIN2, stronger effect = lower value
[5] = S. cerevisiae deletion strains, locus YDL101C, strain DUN1, stronger effect = lower value
[6] = S. cerevisiae deletion strains, locus YHR030C, strain SLT2, stronger effect = lower value

Measured: normalized growth

OCc1cc(C(O)CNCCCCCCOCCCCc2ccccc2)ccc1O (stereo unspecified)
inactive: S. cerevisiae deletion strains, locus YAL040C, strain CLN3, stronger effect = lower value 1.07 | S. cerevisiae deletion strains, locus YCL061C, strain MRC1 (second series), stronger effect = lower value 1.01 | [1] 1.01 | S. cerevisiae deletion strains, locus YDR363W, strain ESC2, stronger effect = lower value 0.995 | S. cerevisiae deletion strains, locus YER002W, strain NOP16, stronger effect = lower value 1.02 | [2] 1.01 | S. cerevisiae deletion strains, locus YMR307W, strain GAS1, stronger effect = lower value 0.992 | S. cerevisiae deletion strains, locus YNL175C, strain NOP13, stronger effect = lower value 1.01 | S. cerevisiae deletion strains, locus YNL197C, strain WHI3, stronger effect = lower value 1.01 | S. cerevisiae deletion strains, locus YNL224C, strain SQS1, stronger effect = lower value 1.01 | S. cerevisiae deletion strains, locus YOR083W, strain WHI5 (second series), stronger effect = lower value 1.01 | [3] 0.983 | [4] 0.997

N/C(Cn1ccc(C(F)(F)F)n1)=N/OS(=O)(=O)c1cccc(Cl)c1Cl
inactive: S. cerevisiae deletion strains, locus YAR019C, strain CDC15, stronger effect = lower value 0.979 | S. cerevisiae deletion strains, locus YBL105C, strain PKC1, stronger effect = lower value 0.989 | S. cerevisiae deletion strains, locus YBR135W, strain CKS1, stronger effect = lower value 0.977 | S. cerevisiae deletion strains, locus YBR136W, strain MEC1, stronger effect = lower value 0.985 | S. cerevisiae deletion strains, locus YBR160W, strain CDC28, stronger effect = lower value 0.972 | S. cerevisiae deletion strains, locus YDL017W, strain CDC7, stronger effect = lower value 0.994 | S. cerevisiae deletion strains, locus YDL028C, strain MPS1, stronger effect = lower value 0.985 | [5] 0.989 | S. cerevisiae deletion strains, locus YDL108W, strain KIN28, stronger effect = lower value 0.98 | S. cerevisiae deletion strains, locus YDL132W, strain cdc53, stronger effect = lower value 0.983 | S. cerevisiae deletion strains, locus YDL214C, strain PRR2, stronger effect = lower value 1.01 | S. cerevisiae deletion strains, locus YDR052C, strain DBF4, stronger effect = lower value 0.986 | S. cerevisiae deletion strains, locus YDR054C, strain cdc34, stronger effect = lower value 0.975 | S. cerevisiae deletion strains, locus YDR226W, strain ADK1, stronger effect = lower value 0.987 | S. cerevisiae deletion strains, locus YDR477W, strain SNF1, stronger effect = lower value 0.993 | S. cerevisiae deletion strains, locus YER123W, strain YCK3, stronger effect = lower value 0.989 | S. cerevisiae deletion strains, locus YER133W, strain GLC7, stronger effect = lower value 0.995 | S. cerevisiae deletion strains, locus YFL009W, strain cdc4, stronger effect = lower value 0.988 | S. cerevisiae deletion strains, locus YFL029C, strain CAK1, stronger effect = lower value 0.979 | S. cerevisiae deletion strains, locus YFR003C, strain YPI1, stronger effect = lower value 0.985 | S. cerevisiae deletion strains, locus YFR019W, strain FAB1, stronger effect = lower value 1 | S. cerevisiae deletion strains, locus YFR028C, strain CDC14, stronger effect = lower value 0.98 | S. cerevisiae deletion strains, locus YGR040W, strain KSS1, stronger effect = lower value 0.983 | S. cerevisiae deletion strains, locus YGR052W, strain FMP48, stronger effect = lower value 1.09 | S. cerevisiae deletion strains, locus YGR092W, strain DBF2, stronger effect = lower value 0.974 | [6] 1.07 | S. cerevisiae deletion strains, locus YHR079C, strain IRE1, stronger effect = lower value 1.05 | S. cerevisiae deletion strains, locus YHR082C, strain KSP1, stronger effect = lower value 1.11 | S. cerevisiae deletion strains, locus YHR205W, strain SCH9, stronger effect = lower value 1.02 | S. cerevisiae deletion strains, locus YIL147C, strain SLN1, stronger effect = lower value 0.987 | S. cerevisiae deletion strains, locus YJL095W, strain BCK1, stronger effect = lower value 1.08 | S. cerevisiae deletion strains, locus YJL128C, strain PBS2, stronger effect = lower value 0.988 | S. cerevisiae deletion strains, locus YJL157C, strain FAR1, stronger effect = lower value 1 | S. cerevisiae deletion strains, locus YJR016C, strain ILV3, stronger effect = lower value 0.989 | S. cerevisiae deletion strains, locus YJR066W, strain TOR1 (second series), stronger effect = lower value 0.982 | S. cerevisiae deletion strains, locus YJR066W, strain TOR1, stronger effect = lower value 1.12 | S. cerevisiae deletion strains, locus YKL048C, strain ELM1, stronger effect = lower value 0.984 | S. cerevisiae deletion strains, locus YKL067W, strain YNK1, stronger effect = lower value 0.994 | S. cerevisiae deletion strains, locus YKL101W, strain HSL1, stronger effect = lower value 1.01 | S. cerevisiae deletion strains, locus YKL193C, strain SDS22, stronger effect = lower value 0.983 | S. cerevisiae deletion strains, locus YKL203C, strain TOR2, stronger effect = lower value 1.06 | S. cerevisiae deletion strains, locus YLR113W, strain HOG1, stronger effect = lower value 1.04 | S. cerevisiae deletion strains, locus YLR133W, strain CKI1, stronger effect = lower value 1.01 | S. cerevisiae deletion strains, locus YLR403W, strain SFP1, stronger effect = lower value 0.992 | S. cerevisiae deletion strains, locus YML070W, strain DAK1, stronger effect = lower value 1 | S. cerevisiae deletion strains, locus YMR001C, strain CDC5, stronger effect = lower value 0.983 | S. cerevisiae deletion strains, locus YMR205C, strain PFK2 (second series), stronger effect = lower value 1 | S. cerevisiae deletion strains, locus YMR277W, strain FCP1, stronger effect = lower value 0.991 | S. cerevisiae deletion strains, locus YNL006W, strain LST8, stronger effect = lower value 0.99 | S. cerevisiae deletion strains, locus YNL020C, strain ARK1, stronger effect = lower value 1.01 | S. cerevisiae deletion strains, locus YNL161W, strain CBK1, stronger effect = lower value 0.981 | S. cerevisiae deletion strains, locus YNL183C, strain NPR1, stronger effect = lower value 1.06 | S. cerevisiae deletion strains, locus YNL207W, strain RIO2, stronger effect = lower value 0.977 | S. cerevisiae deletion strains, locus YNL222W, strain SSU72, stronger effect = lower value 0.977 | S. cerevisiae deletion strains, locus YNL307C, strain MCK1 (second series), stronger effect = lower value 0.997 | S. cerevisiae deletion strains, locus YOL078W, strain AVO1, stronger effect = lower value 0.986 | S. cerevisiae deletion strains, locus YOL136C, strain PFK27, stronger effect = lower value 1.02 | S. cerevisiae deletion strains, locus YOR061W, strain CKA2, stronger effect = lower value 1.01 | S. cerevisiae deletion strains, locus YOR119C, strain RIO1, stronger effect = lower value 1.04 | S. cerevisiae deletion strains, locus YOR231W, strain MKK1, stronger effect = lower value 1.01 | S. cerevisiae deletion strains, locus YOR329C, strain SCD5, stronger effect = lower value 0.992 | S. cerevisiae deletion strains, locus YPL031C, strain PHO85, stronger effect = lower value 0.998 | S. cerevisiae deletion strains, locus YPL153C, strain RAD53, stronger effect = lower value 0.987 | S. cerevisiae deletion strains, locus YPL204W, strain HRR25, stronger effect = lower value 0.989 | S. cerevisiae deletion strains, locus YPL209C, strain IPL1, stronger effect = lower value 0.978 | S. cerevisiae deletion strains, locus YPL256C, strain CLN2, stronger effect = lower value 1.03 | S. cerevisiae deletion strains, locus YPR025C, strain CCL1, stronger effect = lower value 0.978 | S. cerevisiae deletion strains, locus YPR106W, strain ISR1, stronger effect = lower value 0.992 | S. cerevisiae deletion strains, locus YPR111W, strain DBF20, stronger effect = lower value 0.976 | S. cerevisiae deletion strains, strain NNK1, stronger effect = lower value 0.998 | S. cerevisiae deletion strains, strain TSCII, stronger effect = lower value 0.986

Cc1cc(=O)n2[nH]cnc2n1
inactive: S. cerevisiae deletion strains, locus YAL013W, strain DEP1, stronger effect = lower value 1.05 | S. cerevisiae deletion strains, locus YBR229C, strain ROT2, stronger effect = lower value 1.01 | [5] 1.06 | S. cerevisiae deletion strains, locus YDL134C, strain PPH21, stronger effect = lower value 0.964 | [1] 1.05 | S. cerevisiae deletion strains, locus YEL061C, strain CIN8, stronger effect = lower value 1 | S. cerevisiae deletion strains, locus YGR078C, strain PAC10, stronger effect = lower value 1.05 | [6] 1.14 | S. cerevisiae deletion strains, locus YHR087W, strain rtc3, stronger effect = lower value 0.99 | S. cerevisiae deletion strains, locus YJR043C, strain POL32, stronger effect = lower value 1.08 | S. cerevisiae deletion strains, locus YJR075W, strain HOC1, stronger effect = lower value 1.02 | S. cerevisiae deletion strains, locus YKL190W, strain CNB1, stronger effect = lower value 0.997 | S. cerevisiae deletion strains, locus YLR039C, strain RIC1, stronger effect = lower value 0.977 | S. cerevisiae deletion strains, locus YLR058C, strain SHM2 (second series), stronger effect = lower value 0.996 | S. cerevisiae deletion strains, locus YLR085C, strain ARP6, stronger effect = lower value 1.01 | S. cerevisiae deletion strains, locus YLR262C, strain YPT6, stronger effect = lower value 0.964 | S. cerevisiae deletion strains, locus YML094W, strain GIM5, stronger effect = lower value 0.985 | S. cerevisiae deletion strains, locus YMR219W, strain ESC1, stronger effect = lower value 0.99 | [2] 1.02 | S. cerevisiae deletion strains, locus YNL153C, strain GIM3, stronger effect = lower value 1.03 | S. cerevisiae deletion strains, locus YNL298W, strain CLA4 (second series), stronger effect = lower value 1.01 | S. cerevisiae deletion strains, locus YNL322C, strain KRE1, stronger effect = lower value 1 | S. cerevisiae deletion strains, locus YNR030W, strain Alg12, stronger effect = lower value 1.02 | [3] 0.997 | [4] 1.01 | S. cerevisiae deletion strains, locus YPR135W, strain CTF4, stronger effect = lower value 1.09 | S. cerevisiae strains, strain wild type, stronger effect = lower value 1.01
